An excerpt weighted towards active compounds, which were near 11% of everything screened.
Tau FP inhib = inhibitors of human tau fibril formation. P10636. K18 P301L tau heparin fibrillization, Alexa594 FP, 6 h. Potency, µM (titrated, usually from 57.7 µM), inactives show top-dose activity, negative = inhibition, hits mostly inhibitors. 0.39% of 280,000 active. AID 1468; further: potency means the concentration at half of the fitted maximal effect; nearly all actives have a fitted effect of over 55% in size
Target sequence (P10636 561-689 P618L limits assumed): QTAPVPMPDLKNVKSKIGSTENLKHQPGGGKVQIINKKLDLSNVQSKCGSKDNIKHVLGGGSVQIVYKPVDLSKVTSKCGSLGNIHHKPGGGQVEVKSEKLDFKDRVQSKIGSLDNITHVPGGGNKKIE
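Compound effects on tau fibrillization are measured by Alexa 594 fluorescence polarization (ex 555, em 632 nm). K18 P301L tau is used at 15 uM with 0.24 uM labeled tracer, and 20 uM heparin induces aggregation over 6 hr at 37 C.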
Coupling enz = inhibits coupling enzyme system, counter-screen for aldolase hits; 0.67% of 290,000 active; activity change, negative = inhibition, % at 58.2 µM, hits read low; AID 2472; coupling enzyme system counterscreen, AmpLite Red fluorescence; in the data active means activity change below about -30%
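Counterscreen of the coupled detection system alone, without aldolase: glyceraldehyde-3-phosphate coupling enzymes plus AmpLite Red readout. Compounds at 57.5 uM final, 10 min RT preincubation, 20 min RT reaction, fluorescence 525/598 nm.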
Tau fluor cs = counter-screen for tau fibril formation inhibitors; Potency, µM (titrated, usually from 57.7 µM), for the others: at the highest dose activity change, negative = decrease; 0.93% of 280,000 active; tau K18 P301L Alexa594 fluorescence, heparin fibrillization; AID 1463; further: potency means the concentration at half of the fitted maximal effect; nearly all actives have a fitted effect of over 55% in size
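Human K18 P301L tau (15 uM unlabeled plus 0.24 uM Alexa 594-labeled, final) in 100 mM sodium acetate pH 7 was mixed with compound and 20 uM heparin and incubated 6 hr at 37 C.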
G9a inh = inhibitors of human histone lysine methyltransferase G9a; G9a H3K9 monomethylation, AlphaScreen, 2 h; Potency, µM (doses to about 102 µM), for inactives: at the highest dose activity, negative = inhibition, most hits filed as inhibitors; 8.8% of 350,000 active; AID 504332; further: potency means the concentration at half of the fitted maximal effect; nearly all actives have a fitted effect of over 75% in size
Target sequence (Q96KQ7 913-1193 limits assumed): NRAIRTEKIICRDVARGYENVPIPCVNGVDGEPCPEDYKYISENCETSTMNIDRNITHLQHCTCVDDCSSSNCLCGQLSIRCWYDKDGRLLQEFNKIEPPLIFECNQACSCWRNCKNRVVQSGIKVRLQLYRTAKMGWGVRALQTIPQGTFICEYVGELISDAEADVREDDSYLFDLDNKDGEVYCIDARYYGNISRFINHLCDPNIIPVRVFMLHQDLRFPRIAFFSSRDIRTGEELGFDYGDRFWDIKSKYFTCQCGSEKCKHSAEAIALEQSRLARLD
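Methyltransferase reactions run at room temperature for 2 h (20 nM enzyme, 500 nM biotin-H3K9 peptide, 20 uM SAM) after a 15 min compound preincubation; product detected by AlphaScreen beads and anti-H3K9me1 antibody.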
Tau fibril ThT = blocks human tau fibril formation measured by thioflavin T. P10636. recombinant tau K18 P301L (four-repeat tau fragment), heparin-induced fibrillization, ThT fluorescence. Potency, µM (series often up to 57.4 µM), for the others: at the top dose activity, negative = inhibition, most hits filed as inhibitors. 2.1% of 270,000 active. AID 1460; further: potency means the concentration at half of the fitted maximal effect; nearly all actives have a fitted effect of over 55% in size
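Heparin-induced fibrillization of the P301L-mutant K18 repeat-domain fragment of human tau was followed by ThT binding in quantitative high-throughput format.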
Sfp PPTase inh = Sfp phosphopantetheinyl transferase inhibition | Biochemical Sfp PPTase activity, qHTS | Potency, µM, for the others: largest response in the series, negative = inhibition, most hits filed as inhibitors | Q9F4F7 | 3.5% of 310,000 active;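 further: the enzyme is Sfp with the accession as filed and its product quenches rhodamine fluorescence; potency means the concentration at half of the fitted maximal effect; 0% = enzyme reaction without inhibitor and -100% = no enzyme wells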
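After 15 min at room temperature with compound, 15 nM Sfp received 5 uM rhodamine-CoA plus 12.5 uM BHQ-2-ybbR (50 mM Hepes pH 7.6, 10 mM MgCl2). Rate came from the fluorescence difference over 30 min, ex 525/em 598 nm.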
* hit, by the source's call; u = inconclusive; x = not tested or not shown; [ ] = another dose, or the depositor's remark. Unless noted, the call rests on the fitted dose curve; in most records, active means well fitted curve in the direction sought with a large enough effect; inconclusive means small, poorly fitted or top-dose-only effect, or another doubt; inactive means no such curve, though single readings can be large; an effect the other way counts as inactive or inconclusive. Unless noted, on the % scale 0 is the no-effect control and ±100 the full control effect.

SMILES | Tau FP inhib | Coupling enz | Tau fluor cs | G9a inh | Tau fibril ThT | Sfp PPTase inh
O=C(CSc1nc2c(sc3ccccc32)c(=O)n1CCO)NCC1CCCO1 (centres undefined) | -2% | 1 | 0% | -37%[12.7 µM] | 4% | 7%
Cc1ccc(NC(=O)c2cc(C(C)(C)C)nn2Cc2ccccc2)cc1 | -2% | -4 | -25% | x | -13% | 14%
CNC(=O)C(=O)Nc1c(O)c2ccccc2[nH]c1=O | -3% | 1 | 7% | x | x | 22µM*
CC(=O)Nc1ccc2nc3c(=O)n(C)c(=O)n(C)c3nc2c1C | -1% | x | -6% | -6%[59 µM] | -9% | x
Cc1ccc(Nc2nc(N/N=C\c3ccc4c(c3)OCO4)nc(N3CCOCC3)n2)cc1 | 8% | -1 | -24% | -22% | -14% | 21%
O=Cc1ccccc1OCCOc1ccc([N+](=O)[O-])cc1 | -3% | 3 | -23% | -1% | u | -8%
CCCCn1c(N)c(N(CCC(C)C)C(=O)C2=NN(c3cc(C)ccc3C)C(=O)CC2)c(=O)[nH]c1=O | x | x | x | 40µM* | x | x
CN1C=C/C(=C\c2cc[n+](C)c3ccccc23)c2ccccc21 | u | -62* | u | u | 14µM* | 10%
Cc1noc(C)c1-c1cncnc1N(C)Cc1ccco1 | x | 1 | x | -26%[0.501 µM] | x | -27%
CC(=O)Nc1ccc(S(=O)(=O)NCc2ccc3c(c2)cc(C)n3C)cc1 | 12% | -5 | u | 79µM* | u | -12%
O=C1COc2cc(S(=O)(=O)CCC(=O)N3CCN(c4ccccc4)CC3)c(Cl)cc2N1 | -13% | x | -4% | -1%[59 µM] | u | x
CC(C)Cn1c(-c2ccc(F)cc2)n[nH]c1=S | 0% | 1 | 2% | u | 1% | -67%
COc1ccc(N2CCC(CNC(=O)Nc3ccc(Cl)cc3)C2)cc1 (centres undefined) | 10% | -4 | u | 0.71µM* | u | -1%
COc1ccc(N2CCN(C(=O)Cn3cnc4c3c(=O)n(C)c(=O)n4C)CC2)cc1 | 9% | 0 | -6% | -32% | -13% | 3%
COc1cccc(Cn2c(CNS(=O)(=O)c3ccc4c(c3)CCCC4)nc3cccnc32)c1 | 7% | x | -10% | 10%[59 µM] | -5% | x
O=C(N/N=C1\C/C(=N\NC(=O)c2ccncc2)c2ccccc21)c1ccncc1 | u | -34* | u | -45% | 10µM* | 6%
Clc1ccc(-c2nc3nc4ccccc4nc3n2Cc2ccco2)cc1 | 1% | -4 | -11% | -40%[59 µM] | -3% | 7.1µM*
COc1ccc(C2C=C(c3ccccc3)Nc3ncnn32)cc1 (centres undefined) | 9% | 3 | 11% | u | 4% | -14%
C=C[C@@H](C1=CC(=O)C(OC)=C(OC)C1=O)c1ccccc1 | u | -45* | u | x | 28µM* | 11µM*
CCCC/C=C/C(NC(=O)c1ccc(C(=O)OC)cc1)c1ccccc1 (centres undefined) | 7% | -4 | -2% | x | 2% | 14%
CN1CCN(c2ccc(NC(=S)NC(=O)/C=C/c3ccco3)cc2)CC1 | x | 0 | x | 45µM* | x | -23%
CN(C)c1cccc(C(=O)N2CCCC(CCC(=O)NCc3ccccc3F)C2)c1 (centres undefined) | x | -1 | x | -13% | x | -5%
COc1cccc(CNCCSc2nnnn2C)c1 | -1% | -1 | 6% | 56µM* | 5% | -7%
COC(=O)C1=C(COc2ccc(C=O)cc2OC)NC(=O)NC1c1cc(C)ccc1C (centres undefined) | -14% | -2 | -7% | u | -6% | -14%
Cn1c(=O)n(C)c2cc(N3CCOCC3)c(NS(=O)(=O)c3cccc(C#N)c3)cc21 | 0% | x | 3% | 6.3µM* | -7% | x
SMILES | Tau FP inhib | Coupling enz | Tau fluor cs | G9a inh | Tau fibril ThT | Sfp PPTase inh
S=C(NCCCN1CCOCC1)Nc1ccc(Nc2ccccc2)cc1 | 5% | 1 | -21% | 45µM* | u | -25%
O=C(NC(=S)Nc1nc2c(s1)CCCC2)c1ccc(C(=O)c2ccccc2)cc1 | 12% | -5 | -2% | -39%[59 µM] | -4% | -11%
COc1ccc(-n2c(SCC(=O)Nc3ccc(C(N)=O)cc3)nc3ccccc3c2=O)cc1OC | x | 4 | x | 50µM* | x | -14%
CC(=O)Nc1ccc(NC(=O)CCCc2ccccc2)cc1 | x | -1 | x | 23% | x | 4%
C=CCN(C(=O)c1ccc(Cl)cc1)c1ccccc1C(=O)NCC(=O)O | 8% | 3 | 4% | -32% | 12% | 22%
COc1ccc(CC(=O)Nc2ccc(OC(C)=O)cc2C(=O)O)cc1 | -5% | 6 | -1% | -20% | -5% | 6%
COC(=O)C1=C(C(=O)OC)C(c2ccc(OC)c(OC)c2)c2sc(=O)[nH]c2S1 (centres undefined) | -9% | -2 | -2% | 28µM* | u | 20µM*
CN(C)S(=O)(=O)c1cccc(-n2sc3ccccc3c2=O)c1 | u | 4 | -22% | -128% | u | 1.6µM*
Cc1ccc2nc(SCC(=O)c3cc(C)n(C)c3C)[nH]c2c1 | -4% | -2 | -17% | -19% | u | -15%
Cc1cccc(NC(=S)NC(=O)c2ccc(Br)o2)c1C | -6% | 2 | -12% | -10%[59 µM] | -12% | 7%
CN1/C(=C\C(=O)Nc2ccc(Br)cc2)C(C)(C)c2ccccc21 | 4% | -2 | 7.1µM*[quencher] | -13%[59 µM] | u | 6%
O=C(COc1ccc(F)cc1Cl)Nc1ccc(N2CCOCC2)cc1N1CCOCC1 | x | x | x | 35µM* | x | x
CCCN(CCC)C(=O)Cn1c(=O)n(-c2ccc(OC)cc2)c(=O)c2ccc(C(=O)NCc3ccc(C)cc3)cc21 | -9% | x | -14% | 4%[59 µM] | 1% | x
CN1C(=O)CC(NNC(=O)c2ccccc2)C1=O (centres undefined) | -1% | -3 | 3% | x | -7% | -1%
CCNC(=O)Nc1cc(S(=O)(=O)Nc2ccc(OC)cc2)ccc1N1CCOCC1 | x | x | x | 18%[2.33 µM] | x | x
Cc1ccc([C@@H]2[C@@H]3C(=O)N(c4ccccc4)C(=O)[C@@H]3[C@]3(C)C(=O)N(Cc4ccc(-c5ccccc5)cc4)CC(=O)N23)o1 | x | -3 | x | x | x | u
CCN1CCN(C(=S)Nc2ccc3nc(N4CCN(C)CC4)cc(C)c3c2)CC1 | 8% | -3 | -13% | u | u | -3%
Cc1ccc(/C=C(/C#N)C(=O)NC(C)c2ccccc2)o1 (centres undefined) | 4% | -3 | 11% | 37%[59 µM] | -2% | 22µM*
Cc1cc2c(cc(C(=O)OC(C(=O)NCc3ccco3)C(C)C)n2C)o1 (centres undefined) | -1% | 1 | -10% | 40µM* | -12% | u
O=C(N/N=C/c1ccc(N2CCOCC2)cc1)c1ccccn1 | -3% | -1 | -17% | u | 14µM* | u
CNc1ccc(Br)cc(C(=O)/C=C/c2cc(OC)ccc2OC)c1=O | u | 0 | u | 4.5µM* | 10µM* | -7%
COC(=O)/C=C/c1c(C)nc(NCc2ccccc2)nc1Cl | x | 0 | x | 50µM* | x | 0%
